# Results from the OligoGym collection.
# Molecular target: EPAS1
# Test: pooled miR-30 sensor sort-seq; sequence = guide strand
# Conditions: shRNA
# Note: reference of the scale not given here.
row,Sequence,sensor-assay potency score (higher = more potent)
1,TTCAGCTTCAGCTTGTTGGAGA,-0.377
2,TTTTCTGACAGAAAGATCATGT,0.329
3,TCACACATGATGATGAGGCAGG,-0.0655

# Molecular target: EPB41
# Test: as above
# Conditions: shRNA
row,Sequence,sensor-assay potency score (higher = more potent)
1,TTTGTAGAAACAACCAGCCTGG,0.246
2,TTCATAAACTGTGTCATCCAAC,-0.828
3,TTAGCTGCTCGGTAACTGGGAA,-0.397
4,TTCTTTGCCTTCTTCCTCGGAC,-0.102
5,TTGATCTCCTCTTGACTCTTGT,0.588
6,TTCTGGGTCGTAGTCTCCCAGT,-1.42
7,TTATGTCTTCTGTTAACTGTGC,-0.0684
8,TTGACTCTTGTCTAAATCCTCC,-0.522
9,TGTTTGACAAGATTCCTCCTGC,0.721
10,TAAAACTTTACATTAAATGTAA,-0.313
11,TTGGTCACTGACATGTCTGGGT,-0.161
12,TAGAATAATCTTGAAAGTCTGA,0.113
13,TAGAGCACTAGCTTGCCTGGTC,0.107
14,TAGCTTGCCTGGTCTGAGCTTG,-0.0306
15,TATCTTGTTATGTCTTCTGTTA,-0.573
16,TTTACTTCTATTTTGGAGCACT,-0.574
17,TTTGATCTCCTCTTGACTCTTG,0.604
18,TTGAACAATTCTGATATCCTAA,-0.113
19,TTTTTCAGCTCACTGATGCTGG,0.147
20,TTGACAAGATTCCTCCTGCTGA,-0.541
21,TTTACTTGCTGTACGCTCGAAG,0.135
22,ATAATTTCTTAGCTGCTCGGTA,-0.474
23,ATCTTCTCTGAGTTCTTCCTGA,-0.459

# Molecular target: EPC2
# Test: as above
# Conditions: shRNA
row,Sequence,sensor-assay potency score (higher = more potent)
1,TTAATTTCCATCTTTCTGTTAA,-0.679
2,TTCTTGAAGTGTTACAAGCTGA,-0.486
3,TTATTGTTCACAGTCTGCCCTG,-0.344
4,TTTCTCTAAACACTTGCTGTGC,-0.595
5,TAGTTTTACATTCTTGAACTTT,-0.105
6,TTGCTGTTTCTGCTGAAGCTGG,-1.06
7,TTCTTCACTATCACTGTCCTGT,0.612
8,TATAACTCTTTTTCTGATCTAC,0.207
9,TTGCATCTGAACTAACTGCTGC,0.128
10,TTAAGTGCAATAATTCTCGTTT,0.497
11,TTTTTCTCTAAACACTTGCTGT,-0.823
12,TTGAGGTACATTCTTCACTATC,-1.27
